The text below walks through data of PubChem BioAssay AID1403 (National Center for Advancing Translational Sciences (NCATS), 2008).

Results filed as inconclusive are left out. Calls of active or inactive are those of the source. Calls follow the shape of the dose curve; as a rule, active = well fitted curve in the direction sought with a large enough effect in the signal ratio; inconclusive = small, poorly fitted or top-dose-only effect, or a change in a side signal; inactive = no such curve, though single readings can be large or run the other way; the % refers to the signal ratio.

The target in the assay is Follicle-stimulating hormone receptor (Homo sapiens) (UniProt P23945). Briefly: Counterscreen for Agonists of Thyroid Stimulating Hormone Receptor: HTRF Activity in a Follicle Stimulating Hormone Receptor Cell Line. The settings on record: HEK293-FSHR cells, 30 min; series mostly up to 91.7 µM; activation (cAMP increase): at the top concentration. The source says:
NIH Chemical Genomics Center [NCGC] NIH Molecular Libraries Screening Centers Network [MLSCN] MLSCN Grant: 1 X01 MH080680-01 PI Name: Dr. Marvin Gershengorn, NIH NCGC Assay Overview: Confirmation of Thyroid Stimulating Hormone Receptor Agonists TSH is an alpha/beta heterodimeric glycoprotein hormone secreted from the anterior pituitary gland which belongs to the glycoprotein hormone family. The actions of TSH are mediated by a seven-transmembrane receptor, which upon TSH binding couples preferentially to the G-alpha (s) protein (Gs), resulting in activation of adenylate cyclase and increase in cyclic adenosine 3', 5' monophosphate (cAMP). The TSH receptor (THSR) is mainly expressed in thyroid follicular cells and regulates their growth and function. Recombinant TSH is used to activate TSHR in patients with thyroid cancer receiving thyroid hormone suppression therapy and to screen for residual tumor after surgery, but it is expensive and must be administered intramuscularly. An orally active small molecule TSHR agonist would serve as an invaluable research tool for studying TSHR pharmacology and physiology, and would have multiple advantages in therapeutic settings. However, no selective small molecule agonist of the TSH receptor exists, and no small molecule screen for TSHR agonists has ever been reported. In order to confirm specificity of the compounds to the TSHR, a confirmatory assay was conducted on a similar family member, the Follicle Stimulating Hormone (FSH) receptor, transfected into a HEK 293 cell line, using an orthogonal detection technology to measure cAMP stimulation: antibody-based Homogeneous Time Resolved Fluorescence (HTRF).
NCGC Assay Protocol Summary: Homogeneous Time Resolved Fluorescence (HTRF) cAMP Assay. HEK 293 cells stably transfected with a vector containing the FSH receptor and maintained under hygromycin selection were obtained from the laboratory of Dr. Marvin Gershengorn. Compounds were assayed using a HTRF cAMP detection kit (Cisbio) on the FSH receptor transfected cell line. Briefly, 750 cells were plated in 2.5 ul/well of complete media (DMEM containing 10 % FCS, and 100 uM RO 20-1724) in 1536 well solid bottom white plates and 23 nl/well compound in DMSO solution or controls was added. Following 30 minute incubation at room temperature, 2.5 ul/well of labeled d2 cAMP and 2.5 ul/well of anti-cAMP antibody (both diluted 1:20 in lysis buffer) were added to each well using a flying reagent dispenser (Aurora Discovery, San Diego) . Plates were measured using the Envision plate reader (PerkinElmer, Boston, MA) with excitation at 330 nm and emissions of 615 nm and 660 nm. Keywords: Follicle Stimulating hormone FSH, Thyroid-stimulating hormone TSH, TSHR, TSHR agonist, quantitative high throughput screening, qHTS, HTS, probe identification, CNG, cAMP, cyclic nucleotide gated ion channel PubChem
For `O=C1C2C3CCCC3=C3CCCC3C2C(=O)N1c1ccc(Cl)cc1` (stereo unspecified), the “activation (cAMP increase)” value was 1.86% (inactive). Turning to `NC(=O)c1nsc(C(=O)N(CC(=O)NCc2ccc3c(c2)OCO3)C2CCCC2)c1N`, the “activation (cAMP increase)” value was 2.69% (inactive). Turning to `COc1cc(OC)c(C(=O)N(Cc2ccco2)Cc2cccs2)cc1OC`, the “activation (cAMP increase)” value is 1.54% (inactive). In the case of `O=c1c2c(-c3ccccc3)csc2ncn1/N=C/c1cn(-c2ccccc2)nc1-c1cccs1`, the “activation (cAMP increase)” value was 1.77% (inactive). Turning to `COc1ccc(C(=O)N(Cc2ccco2)Cc2cccs2)cc1`, the “activation (cAMP increase)” value is 1.97% (inactive).

On to `O=C1CC(c2ccccc2)CC2=C1C(c1ccco1)n1nc(C(F)(F)F)nc1N2` (stereo unspecified), for which the “activation (cAMP increase)” value was 2.73% (inactive).

As for `COc1ccc(C2Nc3ccccc3C(=O)N2Cc2ccco2)cc1COc1ccc([N+](=O)[O-])cc1` (stereo unspecified), the “activation (cAMP increase)” value is 1.48% (inactive).

On to `O=C1C2C3CCCC3=C3CCCC3C2C(=O)N1c1ccccc1Cl` (stereo unspecified), for which the “activation (cAMP increase)” value was 1.16% (inactive).

As to `COc1ccc(C2Nc3ccccc3C(=O)N2Cc2ccco2)cc1COc1ccc(NC(C)=O)cc1` (stereo unspecified), the “activation (cAMP increase)” value is 2.5% (inactive).

On to `O=C(COC(=O)C12CC3CC(CC(C3)C1)C2)NCC1CCCO1` (stereo unspecified), for which the “activation (cAMP increase)” value was 2.33% (inactive). In the case of `O=C(COC(=O)C12CC3CC(CC(O)(C3)C1)C2)NCc1ccco1`, the “activation (cAMP increase)” value is 1.41% (inactive).

`NC(=O)c1nsc(C(=O)N(CC(=O)NCc2ccc3c(c2)OCO3)C2CCCCC2)c1N`: the “activation (cAMP increase)” value was 1.39% (inactive).

For the compound `COc1ccc(C(=O)N(Cc2ccco2)Cc2cccs2)c(O)c1`, the “activation (cAMP increase)” value is 2.03% (inactive). Take `O=C1C2C3CCCC3=C3CCCC3C2C(=O)N1c1cccc(Cl)c1` (stereo unspecified): the “activation (cAMP increase)” value was 1.12% (inactive).

Consider `CCn1c(=O)c(C(=O)CN2CCCc3ccccc32)c(N)n(Cc2ccccc2)c1=O`, for which the “activation (cAMP increase)” value was 2.04% (inactive).

`O=C(COC(=O)C12CC3CC(CC(C3)C1)C2)NCc1ccco1`: the “activation (cAMP increase)” value was 1.72% (inactive). Under `Cc1sc2ncn(/N=C/c3cn(-c4ccccc4)nc3-c3ccccc3)c(=O)c2c1C` stands 2.19% (inactive); under `CC(NC(=O)COC(=O)c1ccco1)C12CC3CC(CC(C3)C1)C2` (stereo unspecified), 2.3% (inactive); under `O=C1C2C3CCCC3=C3CCCC3C2C(=O)N1c1ccc(F)cc1` (stereo unspecified), 1.1% (inactive). As to `O=C(COC(=O)C12CC3CC(CC(Br)(C3)C1)C2)NCc1ccco1`, the “activation (cAMP increase)” value was 2.19% (inactive). In the case of `COc1ccc(C(=O)N(Cc2ccco2)Cc2cccs2)c(OC)c1`, the “activation (cAMP increase)” value is 2.98% (inactive).

As to `Cc1nn(-c2ccccc2)c(N2CCCC2)c1/C=N/n1cnc2scc(-c3ccccc3)c2c1=O`, the “activation (cAMP increase)” value is 1.54% (inactive). With `O=C(COC(=O)C12CC3CC(CC(Cl)(C3)C1)C2)NCc1ccco1`, the “activation (cAMP increase)” value is 3% (inactive). Under `COc1ccc(C2Nc3ccccc3C(=O)N2Cc2ccco2)cc1COc1c(C)cccc1C` (stereo unspecified) stands 2.19% (inactive). With `COc1ccc(C2Nc3cccc(O)c3C(=O)N2Cc2ccccc2)cc1COc1ccc(NC(C)=O)cc1` (stereo unspecified), the “activation (cAMP increase)” value was 2.5% (inactive). Consider `NC(=O)c1nsc(C(=O)N(CC(=O)NC2CCCC2)Cc2ccc3c(c2)OCO3)c1N`, for which the “activation (cAMP increase)” value was 2.28% (inactive).
